Experimental data from ChEMBL document CHEMBL1201862, “PubChem BioAssay data set” (2004).
The campaign covered roughly 57,000 sequences. About 2,300 (4%) were called active. No stated cut-off is given here; in the data, active = GI50 up to about 1.1 µM and inactive = higher. A selection follows. Potency and affinity values are given separately.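 The compound was tested at five concentrations on cells cultured in 96-well plates, with a 48-hour exposure period. Abbreviation: GI50, concentration required for 50% inhibition of growth.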

Test system: SK-MEL-28
Test: NCI tumour cell line growth inhibition, 48 h

Row | Substance | GI50
1 | [Bis(aminomethyl)diethylsilane]tetrachloroplatinum(IV), CHEMBL2146203 | 1.72 µM
2 | CISPLATIN, CHEMBL11359 | 4.43 µM
3 | [Bis(aminomethyl)tetramethylenesilane]dichloropaltinum(II), CHEMBL2146205 | 20.3 µM
4 | [Bis(aminomethyl)pentamethylenesilane]dichloropaltinum(II), CHEMBL2146202 | 3.85 µM
5 | [Bis(aminomethyl)ethylmethylsilane]tetrachloroplatinum(IV), CHEMBL2146192 | 2.76 µM
6 | [Bis(aminomethyl)pentamethylenesilane]tetrachloropaltinum(IV), CHEMBL2146204 | 1.23 µM
7 | cis-Bis[[(trimethylsilyl)methyl]amino]tetrachloroplatinum(IV), CHEMBL2146191 | 2.86 µM
8 | [Bis(aminomethyl)dimethylsilane]tetrachloroplatinum(IV), CHEMBL2146190 | 10.2 µM
9 | [Bis(aminomethyl)tetramethylenesilane]tetrachloropaltinum(IV), CHEMBL2146189 | 2.85 µM
10 | mu-(1,7-nanodiamine-N,N')bis-(cis-aminedichloroplatimum (II)), CHEMBL2146215 | 10.2 µM
11 | [Bis(aminomethyl)dimethylsilane]dichloroplatinum (II), CHEMBL2146201 | 21.6 µM
